Results: PubChem BioAssay (Tox21)
Where “and” joins values, the source holds several entries; their conditions need not be identical. Equal values may be shown once. Results filed as inconclusive are left out. A call without a number means that no potency is given here. Some compounds were tested as several samples or in several runs, with calls that do not always agree. Calls of active or inactive are those of the source. Unless noted, calls follow the shape of the dose curve; as a rule, active = well fitted curve in the direction sought with a large enough effect in the repeat runs; inconclusive = weak or mixed curves; inactive = no such curve, though single readings can be large; an effect the other way counts as inactive or inconclusive.

Experiments:
[1] = biological target: Acetylcholinesterase (Homo sapiens) (UniProt P22303); experiment: Acetylcholinesterase (AChE) small molecule antagonists: fluorescence cell-based qHTS assay (AID 1347398; calls by dose curve; also: nearly all actives have a fitted effect of over 50% in size); conditions: Potency: AChE activity; outcome: AChE activity
Acetylcholinesterase (Homo sapiens), sequence (P22303 whole entry, looked up): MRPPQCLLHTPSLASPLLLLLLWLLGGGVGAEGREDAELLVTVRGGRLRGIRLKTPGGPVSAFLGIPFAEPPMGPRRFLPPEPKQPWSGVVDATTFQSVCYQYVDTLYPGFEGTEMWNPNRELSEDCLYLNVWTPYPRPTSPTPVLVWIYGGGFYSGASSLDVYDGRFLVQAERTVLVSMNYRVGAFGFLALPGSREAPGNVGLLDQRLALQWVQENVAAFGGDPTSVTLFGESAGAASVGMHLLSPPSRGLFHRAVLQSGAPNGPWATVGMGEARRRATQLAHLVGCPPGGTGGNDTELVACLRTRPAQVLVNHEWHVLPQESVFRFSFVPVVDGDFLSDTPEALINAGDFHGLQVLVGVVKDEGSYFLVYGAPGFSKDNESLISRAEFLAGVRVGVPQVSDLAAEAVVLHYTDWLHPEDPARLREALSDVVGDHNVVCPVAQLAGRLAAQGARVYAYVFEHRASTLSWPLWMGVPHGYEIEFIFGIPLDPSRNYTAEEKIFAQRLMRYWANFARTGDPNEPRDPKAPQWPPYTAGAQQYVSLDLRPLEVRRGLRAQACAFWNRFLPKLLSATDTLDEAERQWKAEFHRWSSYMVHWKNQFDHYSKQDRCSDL
Outline: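 Fluorimetric cell-based assay: intact SH-SY5Y cells, 30 min compound preincubation at 37 C, acetylthiocholine substrate with thiol probe Thiolite Green, 40 min RT development, fluorescence 490/520 nm.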

[2] = biological target: Acetylcholinesterase (Homo sapiens) (UniProt P22303); experiment: Acetylcholinesterase (AChE) small molecule antagonists: enzyme-based qHTS assay with human liver microsomes (AID 1347399; calls by dose curve; also: nearly all actives have a fitted effect of over 60% in size); conditions: Potency: qHTS inhibition; outcome: qHTS inhibition
Outline: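 Recombinant human AChE (50 mU/mL in the enzyme mix) and human liver microsomes (0.25 mg/mL final) were preincubated with compound and NADPH (0.25 mg/mL final) for 30 min at 37 C. Acetylthiocholine/DTNB was then added; thiocholine was read colorimetrically after 10 min at room temperature.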

[3] = biological target: Cytochrome P450 2D6 (Homo sapiens) (UniProt P10635); experiment: Cytochrome P450 Family 2 Subfamily D Member 6 (CYP2D6) small molecule antagonists: luciferase reporter qHTS assay (AID 1671196); also: nearly all actives have a fitted effect of over 50% in size; as to activity change, negative = inhibition: series mostly up to about 120 µM
Cytochrome P450 2D6 (Homo sapiens), sequence (P10635 whole entry, looked up): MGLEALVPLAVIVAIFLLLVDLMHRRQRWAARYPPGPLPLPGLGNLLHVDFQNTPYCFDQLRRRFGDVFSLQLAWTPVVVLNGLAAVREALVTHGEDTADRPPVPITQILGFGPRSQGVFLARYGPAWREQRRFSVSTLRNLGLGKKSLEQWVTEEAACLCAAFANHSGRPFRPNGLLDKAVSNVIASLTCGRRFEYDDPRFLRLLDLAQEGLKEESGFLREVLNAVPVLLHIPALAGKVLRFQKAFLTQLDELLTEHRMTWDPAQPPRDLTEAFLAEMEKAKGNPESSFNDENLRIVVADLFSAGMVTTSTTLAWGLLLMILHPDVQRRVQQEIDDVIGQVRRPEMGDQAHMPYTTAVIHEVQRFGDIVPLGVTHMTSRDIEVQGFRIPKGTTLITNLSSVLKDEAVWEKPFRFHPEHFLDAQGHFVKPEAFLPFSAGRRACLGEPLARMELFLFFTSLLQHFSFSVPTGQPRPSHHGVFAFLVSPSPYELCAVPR
Outline: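 Read-out is luminescence from luciferin formed by CYP2D6 turnover of a proluciferin substrate, recorded as relative luminescence units. Reactions ran 1 h at room temperature after NADPH regeneration solution was added.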

[4] = biological target: Cytochrome P450 2C19 (Homo sapiens) (UniProt P33261); experiment: Cytochrome P450 Family 2 Subfamily C Member 19 (CYP2C19) small molecule antagonists: luciferase reporter qHTS assay (AID 1671197); also: nearly all actives have a fitted effect of over 65% in size; as to activity change, negative = inhibition: series mostly up to about 120 µM
Cytochrome P450 2C19 (Homo sapiens), sequence (P33261 whole entry, looked up): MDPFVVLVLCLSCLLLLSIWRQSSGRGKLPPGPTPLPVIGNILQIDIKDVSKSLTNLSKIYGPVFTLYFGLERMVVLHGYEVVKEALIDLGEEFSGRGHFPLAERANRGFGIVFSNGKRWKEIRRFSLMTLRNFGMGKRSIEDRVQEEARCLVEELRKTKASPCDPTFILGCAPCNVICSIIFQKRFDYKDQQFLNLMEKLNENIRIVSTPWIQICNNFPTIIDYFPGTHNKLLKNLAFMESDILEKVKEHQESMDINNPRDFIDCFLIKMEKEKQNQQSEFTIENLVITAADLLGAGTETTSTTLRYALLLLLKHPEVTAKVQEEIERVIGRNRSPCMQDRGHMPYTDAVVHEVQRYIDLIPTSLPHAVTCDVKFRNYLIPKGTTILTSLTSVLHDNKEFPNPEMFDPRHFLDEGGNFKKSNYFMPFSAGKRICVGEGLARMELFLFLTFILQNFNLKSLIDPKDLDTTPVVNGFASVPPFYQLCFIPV
Outline: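 P450-Glo CYP2C19 system: enzyme-substrate mix with compound 10 min at room temperature, then NADPH regeneration solution, 1 h at 37C. Proluciferin-to-luciferin conversion detected by luminescence after 20 min with detection reagent; ketoconazole as positive control.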

[5] = biological target: Cytochrome P450 2C9 (Homo sapiens) (UniProt P11712); experiment: Cytochrome P450 Family 2 Subfamily C Member 9 (CYP2C9) small molecule antagonists: luciferase reporter qHTS assay (AID 1671198); also: nearly all actives have a fitted effect of over 50% in size; as to activity change, negative = inhibition: series mostly up to about 120 µM
Cytochrome P450 2C9 (Homo sapiens), sequence (P11712 whole entry, looked up): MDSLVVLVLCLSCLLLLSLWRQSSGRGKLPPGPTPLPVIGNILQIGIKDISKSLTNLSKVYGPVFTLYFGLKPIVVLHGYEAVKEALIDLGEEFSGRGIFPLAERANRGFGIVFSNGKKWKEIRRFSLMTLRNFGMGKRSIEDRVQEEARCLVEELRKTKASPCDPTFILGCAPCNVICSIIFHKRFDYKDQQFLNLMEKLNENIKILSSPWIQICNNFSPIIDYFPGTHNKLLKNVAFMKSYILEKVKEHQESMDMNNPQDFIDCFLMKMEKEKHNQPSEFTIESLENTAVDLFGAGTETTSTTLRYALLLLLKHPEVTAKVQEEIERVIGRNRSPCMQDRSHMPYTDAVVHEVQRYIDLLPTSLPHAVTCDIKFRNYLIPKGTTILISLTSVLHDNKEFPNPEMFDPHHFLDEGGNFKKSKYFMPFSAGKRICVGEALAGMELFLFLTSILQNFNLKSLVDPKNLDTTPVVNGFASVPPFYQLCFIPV
Outline: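 Enzyme-substrate mix preincubated with compound 10 min at room temperature; reaction started with NADPH regeneration solution, 1 h 37C. Luminescent luciferin product read after 20 min detection reagent.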

[6] = biological target: Cytochrome P450 1A2 (Homo sapiens) (UniProt P05177); experiment: Cytochrome P450 Family 1 Subfamily A Member 2 (CYP1A2) small molecule antagonists: luciferase reporter qHTS assay (AID 1671199); also: nearly all actives have a fitted effect of over 50% in size; as to activity change, negative = inhibition: series mostly up to about 120 µM
Cytochrome P450 1A2 (Homo sapiens), sequence (P05177 whole entry, looked up): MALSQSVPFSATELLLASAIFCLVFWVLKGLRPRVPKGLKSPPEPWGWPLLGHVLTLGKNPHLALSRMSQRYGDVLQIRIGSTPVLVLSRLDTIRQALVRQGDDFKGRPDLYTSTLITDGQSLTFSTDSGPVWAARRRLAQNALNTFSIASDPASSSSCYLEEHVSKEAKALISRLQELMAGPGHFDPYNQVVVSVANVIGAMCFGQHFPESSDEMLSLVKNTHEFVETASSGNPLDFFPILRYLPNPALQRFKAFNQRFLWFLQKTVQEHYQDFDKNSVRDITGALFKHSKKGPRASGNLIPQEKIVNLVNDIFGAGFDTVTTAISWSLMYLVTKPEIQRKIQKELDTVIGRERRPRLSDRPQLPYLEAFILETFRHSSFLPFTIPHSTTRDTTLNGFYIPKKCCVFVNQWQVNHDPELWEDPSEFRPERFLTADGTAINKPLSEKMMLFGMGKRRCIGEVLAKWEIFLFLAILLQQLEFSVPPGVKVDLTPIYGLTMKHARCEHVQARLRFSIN
Outline: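 P450-Glo CYP1A2, 1536-well qHTS: enzyme/proluciferin substrate + cpd (DMSO), 10 min RT; NADPH regen, 1 h RT; detection reagent, 20 min; luminescence, RLU.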

[7] = biological target: Cytochrome P450 3A4 (Homo sapiens) (UniProt P08684); experiment: Cytochrome P450 Family 3 Subfamily A Member 4 (CYP3A4) small molecule antagonists: luciferase reporter qHTS assay (AID 1671201); also: nearly all actives have a fitted effect of over 50% in size; as to activity change, negative = inhibition: series mostly up to about 120 µM
Cytochrome P450 3A4 (Homo sapiens), sequence (P08684 whole entry, looked up): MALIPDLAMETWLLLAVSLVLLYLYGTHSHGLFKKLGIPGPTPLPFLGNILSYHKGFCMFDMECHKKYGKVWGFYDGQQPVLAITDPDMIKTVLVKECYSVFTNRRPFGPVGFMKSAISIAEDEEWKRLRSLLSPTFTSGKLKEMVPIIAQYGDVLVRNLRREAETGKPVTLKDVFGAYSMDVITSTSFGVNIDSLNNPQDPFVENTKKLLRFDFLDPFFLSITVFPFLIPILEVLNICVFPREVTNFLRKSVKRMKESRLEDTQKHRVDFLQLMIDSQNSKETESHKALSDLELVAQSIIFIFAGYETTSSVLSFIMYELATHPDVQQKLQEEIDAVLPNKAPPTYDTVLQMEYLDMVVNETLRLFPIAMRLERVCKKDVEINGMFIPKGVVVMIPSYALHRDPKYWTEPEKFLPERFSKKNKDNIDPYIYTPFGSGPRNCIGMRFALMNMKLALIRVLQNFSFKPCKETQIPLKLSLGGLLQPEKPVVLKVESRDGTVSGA
Outline: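 Compounds in DMSO were pin-transferred onto CYP3A4 enzyme-substrate mix and held 10 min at room temperature. NADPH regenerating solution started the reaction for 1 h; luciferin detection reagent stopped it, and luminescence was read after 20 min.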

[8] = biological target: Voltage-gated inwardly rectifying potassium channel KCNH2 (Homo sapiens) (UniProt Q12809); experiment: Human Ether-a-go-go-Related Gene (hERG) channel small molecule antagonists: fluorescence cell-based qHTS assay (AID 1671200); also: nearly all actives have a fitted effect of over 50% in size;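 as to activity change, negative = inhibition: hERG-expressing U2OS cells given a thallium stimulus after FluxOR II dye loading; series mostly up to about 77 µM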
Voltage-gated inwardly rectifying potassium channel KCNH2 (Homo sapiens), sequence (Q12809 whole entry, looked up): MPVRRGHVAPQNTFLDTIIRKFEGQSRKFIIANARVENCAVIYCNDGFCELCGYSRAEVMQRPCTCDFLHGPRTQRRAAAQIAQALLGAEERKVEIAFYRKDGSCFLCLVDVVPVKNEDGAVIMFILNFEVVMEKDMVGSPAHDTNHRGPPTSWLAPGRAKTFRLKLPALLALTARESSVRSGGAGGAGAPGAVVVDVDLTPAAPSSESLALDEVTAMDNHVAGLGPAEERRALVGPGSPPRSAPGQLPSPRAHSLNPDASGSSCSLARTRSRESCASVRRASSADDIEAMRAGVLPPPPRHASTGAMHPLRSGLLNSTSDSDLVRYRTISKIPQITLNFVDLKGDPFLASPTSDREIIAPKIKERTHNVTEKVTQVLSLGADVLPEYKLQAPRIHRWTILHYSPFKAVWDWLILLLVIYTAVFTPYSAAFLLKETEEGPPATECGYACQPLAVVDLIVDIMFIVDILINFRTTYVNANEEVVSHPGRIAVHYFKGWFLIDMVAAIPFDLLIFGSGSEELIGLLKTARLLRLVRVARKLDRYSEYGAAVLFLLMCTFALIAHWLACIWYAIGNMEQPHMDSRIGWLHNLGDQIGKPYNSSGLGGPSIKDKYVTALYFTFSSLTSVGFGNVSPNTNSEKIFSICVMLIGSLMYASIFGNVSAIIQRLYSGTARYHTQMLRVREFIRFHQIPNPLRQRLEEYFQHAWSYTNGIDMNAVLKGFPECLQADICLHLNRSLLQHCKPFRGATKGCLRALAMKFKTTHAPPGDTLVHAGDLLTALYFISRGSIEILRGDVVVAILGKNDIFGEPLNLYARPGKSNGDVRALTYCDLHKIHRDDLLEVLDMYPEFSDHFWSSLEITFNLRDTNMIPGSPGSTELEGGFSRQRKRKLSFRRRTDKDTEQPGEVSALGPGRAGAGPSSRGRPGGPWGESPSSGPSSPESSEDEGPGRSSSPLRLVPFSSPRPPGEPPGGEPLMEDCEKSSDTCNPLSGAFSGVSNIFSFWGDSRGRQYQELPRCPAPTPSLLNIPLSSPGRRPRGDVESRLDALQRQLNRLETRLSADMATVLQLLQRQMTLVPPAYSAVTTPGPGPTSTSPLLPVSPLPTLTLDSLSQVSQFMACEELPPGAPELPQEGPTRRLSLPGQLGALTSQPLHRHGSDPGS
Outline: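 Channel function was assessed by thallium flux. Cells seeded the previous day and kept at 37 C took up FluxOR II dye over 1 h in the dark at room temperature, then sat another 10 min before stimulation.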

[9] = biological target: Acetylcholinesterase (Homo sapiens) (UniProt P22303); experiment: Acetylcholinesterase (AChE) small molecule antagonists: enzyme-based qHTS assay (AID 1347397; calls by dose curve; also: nearly all actives have a fitted effect of over 55% in size); conditions: Potency: AChE enzyme activity inhibition; outcome: AChE enzyme activity inhibition
Outline: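 Absorbance-based detection of thiocholine with DTNB served as the read-out. Recombinant human AChE was exposed to compound for 30 min at RT before a 10 min RT incubation with acetylthiocholine.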
Potency is read from the fitted curve at half-maximal effect.

CCOC(=O)c1cn2nc(OP(=S)(OCC)OCC)cc2nc1C
Potency [1]: 39.9 µM (active) | Potency [2]: 2 µM (active) | Potency [3]: 25.2 µM (active) | Potency [4]: 2.52 µM (active) | Potency [5]: 5.03 µM (active) | Potency [6]: 8.94 µM (active) | Potency [7]: 28.3 µM (active)

COP(=O)(OC)OC(Br)C(Cl)(Cl)Br (configuration not stated)
Potency [1]: inactive | Potency [3]: 40 µM (active) and 39.9 µM (active) | Potency [4]: 7.98 µM (active) and 17.8 µM (active) | Potency [5]: 25.2 µM (active) and 22.4 µM (active) | Potency [6]: 35.6 µM (active) | Potency [8]: inactive | Potency [7]: 79.8 µM (active) and inactive

[Cl-].[Cl-].[Hg+2]
Potency [8]: 38.7 µM (active) and 6.92 µM (active)

CC(=O)NNc1ccccc1
Potency [8]: inactive

CCC[N+](CCC)(CCC)CCC
Potency [9]: inactive | Potency [1]: inactive | Potency [2]: inactive | Potency [5]: inactive | Potency [7]: inactive

O=C(O)CCCOc1ccc(Cl)cc1Cl
Potency [8]: inactive

O=C(NCNC(=O)NC1C(=O)NC(=O)N1CO)NC1C(=O)NC(=O)N1CO (configuration not stated)
Potency [8]: inactive

COCc1cnc(C2=NC(C)(C(C)C)C(=O)N2)c(C(=O)O)c1 (configuration not stated)
Potency [9]: inactive | Potency [1]: inactive | Potency [2]: inactive | Potency [5]: 35.6 µM (active) | Potency [8]: inactive | Potency [7]: inactive

CC(C)c1ccc(NC(=O)N(C)C)cc1
Potency [9]: inactive | Potency [1]: inactive | Potency [2]: inactive | Potency [4]: 31.7 µM (active) | Potency [6]: 15.9 µM (active) | Potency [8]: inactive | Potency [7]: inactive

C#C[C@]1(O)CC[C@H]2[C@@H]3CCC4=CC(=O)CCC4=C3C=C[C@@]21CC
Potency [9]: inactive | Potency [2]: inactive | Potency [4]: 2.45 µM (active) | Potency [5]: 0.776 µM (active) | Potency [6]: inactive | Potency [8]: inactive

C[C@]12C=CC3=C4CCC(=O)C=C4CC[C@H]3[C@@H]1CC[C@@H]2O
Potency [9]: inactive | Potency [1]: inactive | Potency [2]: inactive | Potency [5]: 35.3 µM (active) and 30.1 µM (active) | Potency [6]: 39.7 µM (active) | Potency [8]: inactive | Potency [7]: 31.5 µM (active) and inactive

CCCN(CCC)C(=O)Cc1c(-c2ccc(Cl)cc2)nc2ccc(Cl)cn12
Potency [9]: inactive | Potency [1]: inactive | Potency [2]: inactive | Potency [5]: 9.77 µM (active) | Potency [6]: 16.2 µM (active)

O=C(O)c1cc(I)cc(I)c1I
Potency [9]: inactive | Potency [1]: inactive | Potency [2]: inactive | Potency [5]: 13.6 µM (active) | Potency [8]: inactive | Potency [7]: inactive

O=S(=O)(Cl)Cl
Potency [9]: inactive | Potency [1]: inactive | Potency [2]: inactive | Potency [5]: inactive | Potency [6]: inactive | Potency [8]: inactive | Potency [7]: inactive

COc1ccccc1N1CCNCC1
Potency [4]: inactive | Potency [5]: inactive | Potency [6]: inactive | Potency [8]: inactive | Potency [7]: inactive

CCCN(CCOc1c(Cl)cc(Cl)cc1Cl)C(=O)n1ccnc1
Potency [9]: inactive | Potency [2]: inactive | Potency [3]: 363 nM (active) and 1 µM (active) | Potency [4]: 22.9 nM (active) and 50.2 nM (active) | Potency [5]: 457 nM (active) and 796 nM (active) | Potency [6]: 129 nM (active) and 224 nM (active) | Potency [8]: 12.6 µM (active) and 19.5 µM (active) | Potency [7]: 32.4 nM (active) and 100 nM (active)

CC(C)c1ccc(OP(=O)(Oc2ccc(C(C)C)cc2)Oc2ccc(C(C)C)cc2)cc1
Potency [9]: 28.5 µM (active) and 28.3 µM (active) | Potency [2]: inactive | Potency [4]: 3.58 µM (active) and 3.56 µM (active) and 2.83 µM (active) | Potency [5]: 2.26 µM (active) and 3.17 µM (active) and 2.83 µM (active) | Potency [6]: 22.6 µM (active) and 15.9 µM (active) and 17.8 µM (active) | Potency [8]: 17.5 µM (active) and 21.9 µM (active) | Potency [7]: inactive

CCC1(CCC(C)C)C(=O)NC(=O)NC1=O
Potency [9]: inactive | Potency [1]: inactive | Potency [2]: inactive | Potency [8]: inactive

O=C(O)c1cc(Cl)ccc1Cl
Potency [9]: inactive | Potency [2]: inactive | Potency [4]: 79.3 µM (active) | Potency [6]: 39.7 µM (active) | Potency [8]: inactive | Potency [7]: inactive

CCOP(=S)(OCC)Oc1ccc(S(C)=O)cc1 (configuration not stated)
Potency [9]: inactive | Potency [2]: inactive | Potency [4]: 0.113 µM (active) | Potency [5]: 0.252 µM (active) | Potency [6]: 3.99 µM (active) | Potency [8]: inactive

Clc1ccc(Cl)c(Cl)c1
Potency [8]: inactive

CCCCCCCCCCCCN=C(N)N
activity change, negative = inhibition [9]: -1.29% [at 4.07 µM] (inactive) | activity change, negative = inhibition [1]: -10.7% [at 3.98 µM] (inactive) | activity change, negative = inhibition [2]: 1.01% [at 4.07 µM] (inactive) | activity change, negative = inhibition [5]: -14.6% [at 4.07 µM] (inactive) | Potency [6]: 2.2 µM (active) | activity change, negative = inhibition [8]: -4.13% [at 2.72 µM] (inactive) | activity change, negative = inhibition [7]: 2.59% [at 4.07 µM] (inactive)

Cc1ccc(N)c(C)c1
Potency [3]: inactive and 896 nM (active) | Potency [4]: 39.5 µM (active) and 7.12 µM (active) | Potency [5]: 35.7 µM (active) | Potency [6]: 11.1 µM (active) and 2.83 µM (active) | Potency [8]: inactive | Potency [7]: 40 µM (active)
